The results in this text go back to PubChem BioAssay (NCI).

Test in all cases: NCI-60 one-dose screen, 48 h (100 = growth as untreated, 0 = no growth, -100 = all killed)
Settings in all cases: 10 µM unless noted

Experiment [1] concerns NCI-H23 lung.
The test system of experiment [2] is NCI-H226 lung.
Experiment [3] relates to NCI-H322M lung.
The subject of experiment [4] is HOP-62 NSCLC.
The subject of experiment [5] is NCI-H460 lung.
The test system of experiment [6] is HOP-92 NSCLC.
Experiment [7] concerns NCI-H522 lung.
For experiment [8], the system named is A549/ATCC NSCLC.
The test system of experiment [9] is 786-0 renal.
For experiment [10], the system named is COLO 205 colon.
For experiment [11], the system named is DU-145 prostate.
Experiment [12] has as its system K-562 leukemia.
The subject of experiment [13] is MALME-3M melanoma.
The test system of experiment [14] is MDA-MB-231 breast.
Experiment [15] deals with RXF 393 renal.
Experiment [16] concerns SF-268 CNS.
For experiment [17], the system named is SF-295 CNS.
For experiment [18], the system named is SF-539 CNS.
For experiment [19], the system named is UACC-257 melanoma.
Experiment [20] has as its system M14 melanoma.

Values joined by “and” are separate entries in the source; they are usually repeats but may differ in a detail not shown here. Equal entries are not always repeated. About 83,000 compounds went through this panel and 20% of them were active in at least one assay; those are over-represented in the sample as a whole.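 Each cell line was grown in a 96-well plate and treated with one concentration of compound for 48 hours. Values below 10 were considered active.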 Active and inactive are the calls of the source.

As to `O[C@H](c1cc(C(F)(F)F)nc2c(C(F)(F)F)cccc12)[C@@H]1CCCCN1`, the growth in experiment [1] is 79.2% (inactive) and 77.8% (inactive); in experiment [2], 93.5% (inactive) and 58.9% (inactive); in [3] it was 68.6% (inactive) and 52% (inactive); in experiment [4], 71.3% (inactive) and 74.6% (inactive); in experiment [5], 27.7% (inactive) and 23.6% (inactive); in experiment [6], 9.97% (active) and -8.33% (active). The growth in [7] is 58.4% (inactive) and 22.8% (inactive); in experiment [8], 56.9% (inactive) and 67.1% (inactive); in [9], 42.4% (inactive) and 56.6% (inactive); in experiment [10] it was 62.3% (inactive) and 60.5% (inactive); in experiment [11] it was 67% (inactive) and 70.2% (inactive); in experiment [12], 8.6% (active) and 11.9% (inactive). The growth in [13] was 89.6% (inactive) and 82.2% (inactive); in [14] it was 15.1% (inactive) and 17.7% (inactive); in experiment [15], 44% (inactive) and 43.3% (inactive); in experiment [16], 57.9% (inactive) and 56.6% (inactive); in experiment [17], 93.6% (inactive); in experiment [18], 81.1% (inactive) and 75.6% (inactive). Also, the growth was 58.1% (inactive) and 75.4% (inactive) in experiment [19]; 67.2% (inactive) and 71.8% (inactive) in experiment [20].

On to `O=C(Nc1cccc(Cl)c1)c1cc2ccccc2cc1O`, for which the growth in [1] is 4.9% (active) and 9.55% (active); in experiment [2] it was 45.8% (inactive) and 40.6% (inactive); in [3], 15% (inactive) and -3.24% (active); in experiment [4], 37.7% (inactive) and 15.1% (inactive); in experiment [5] it was 5.98% (active) and 5.93% (active); in [6], -30.8% (active) and -32.5% (active). The growth in experiment [7] was 1.12% (active) and 2.91% (active); in experiment [8], 20.7% (inactive) and 9.25% (active); in experiment [9] it was 53.6% (inactive) and 17.3% (inactive); in experiment [10], 104% (inactive) and 42.6% (inactive); in experiment [11], 22.1% (inactive) and 25.1% (inactive); in [12], 25.8% (inactive) and 10.5% (inactive). In addition, the growth is 2.77% (active) and -9.95% (active) in experiment [13]; 27% (inactive) and -1.46% (active) in experiment [14]; 18% (inactive) and 33% (inactive) in [15]; 21.2% (inactive) and 24.4% (inactive) in [16]; 13.5% (inactive) and 62.2% (inactive) in experiment [17]; 28.4% (inactive) and 11.7% (inactive) in [18]. Besides, the growth in experiment [19] was 5.37% (active) and -16.3% (active); in [20], 48.4% (inactive) and 18.2% (inactive).

Turning to `CCC(C)C1(C2CCCC2)NC(=O)NC1=O` (stereo not given), the growth in experiment [1] is 103% (inactive) and 101% (inactive); in [2], 113% (inactive) and 108% (inactive); in experiment [3], 99.1% (inactive) and 115% (inactive); in [4] it was 98.6% (inactive) and 102% (inactive); in experiment [5], 117% (inactive) and 107% (inactive); in experiment [6], 92.1% (inactive). Further, the growth in experiment [7] was 77.2% (inactive) and 105% (inactive); in experiment [8], 100% (inactive) and 106% (inactive); in [9], 104% (inactive) and 108% (inactive); in experiment [10] it was 102% (inactive) and 116% (inactive); in [11], 121% (inactive); in experiment [12] it was 99.3% (inactive). The growth in [13] was 114% (inactive); in experiment [14] it was 101% (inactive) and 94.3% (inactive); in experiment [15] it was 106% (inactive) and 127% (inactive); in [16], 103% (inactive) and 107% (inactive); in experiment [17] it was 117% (inactive) and 93.9% (inactive); in experiment [18] it was 104% (inactive) and 96.6% (inactive). The growth in experiment [19] is 94.9% (inactive) and 101% (inactive); in experiment [20], 98.4% (inactive) and 106% (inactive).

As for `Oc1c(Cl)cc(Cl)cc1Sc1cc(Cl)cc(Cl)c1O`, the growth in experiment [1] is 11.4% (inactive) and 6.4% (active) and 76% (inactive); in [2], 94.5% (inactive) and 48.1% (inactive) and 88.3% (inactive); in [3] it was 25.6% (inactive) and 33.1% (inactive) and 87.1% (inactive); in experiment [4] it was 85.8% (inactive) and 61.6% (inactive); in [5] it was 7.66% (active) and 11.8% (inactive) and 62.3% (inactive); in experiment [6], -12.5% (active) and -28.3% (active) and 32.7% (inactive). The growth in experiment [7] is 2.94% (active) and -18.8% (active) and 48.9% (inactive); in experiment [8], 62.5% (inactive) and 8.2% (active) and 88.4% (inactive); in [9], 47.7% (inactive) and 104% (inactive); in experiment [10], 118% (inactive) and 87.9% (inactive) and 110% (inactive); in [11], 75.6% (inactive) and 29.3% (inactive) and 94.6% (inactive); in [12] it was 18% (inactive) and 8.54% (active) and 41% (inactive). Besides, the growth in experiment [13] was 10.7% (inactive) and 11.3% (inactive) and 82.2% (inactive); in experiment [14], 84.2% (inactive) and -21.8% (active) and 79.6% (inactive); in [15], 91.3% (inactive) and 16.1% (inactive) and 87.9% (inactive); in experiment [16] it was 33.2% (inactive) and 21.9% (inactive) and 72.1% (inactive); in experiment [17], 18.6% (inactive) and 15.7% (inactive) and 75.4% (inactive); in experiment [18] it was 25.8% (inactive) and 93.6% (inactive). Besides, the growth in [19] was 56% (inactive) and -16.2% (active) and 77.3% (inactive); in [20] it was 69.1% (inactive) and 35% (inactive) and 105% (inactive).

With `Cc1cc(O)c(C(C)C)cc1N`, the growth in experiment [1] is 97.5% (inactive) and 92.7% (inactive); in [2] it was 108% (inactive) and 93.1% (inactive); in experiment [3] it was 122% (inactive) and 102% (inactive); in experiment [4] it was 90% (inactive) and 109% (inactive); in experiment [5], 121% (inactive) and 103% (inactive); in experiment [6], 100% (inactive). Besides, the growth is 82.5% (inactive) and 86.9% (inactive) in experiment [7]; 109% (inactive) and 110% (inactive) in experiment [8]; 97.2% (inactive) and 105% (inactive) in [9]; 130% (inactive) and 126% (inactive) in experiment [10]; 115% (inactive) and 116% (inactive) in [11]; 113% (inactive) and 101% (inactive) in experiment [12]. The growth is 113% (inactive) and 112% (inactive) in experiment [13]; 103% (inactive) and 92.3% (inactive) in [14]; 119% (inactive) and 115% (inactive) in experiment [15]; 102% (inactive) and 120% (inactive) in experiment [16]; 104% (inactive) and 99% (inactive) in [17]; 101% (inactive) and 95.6% (inactive) in experiment [18]. In addition, the growth is 107% (inactive) and 111% (inactive) in experiment [19]; 108% (inactive) and 112% (inactive) in experiment [20].

Regarding `CO/N=C/C=C\C(=O)N/C=C/C[C@H]1/C=C/[C@H](O)/C=C\C=C\c2cccc(O)c2C(=O)O1`, the growth in experiment [1] is 61.4% (inactive) and 54.8% (inactive); in [2], -81.9% (active) and -73.8% (active); in [3], 42.8% (inactive) and 51.7% (inactive); in experiment [4], 19.5% (inactive) and 17.4% (inactive); in [5] it was 16.9% (inactive) and 8.82% (active); in experiment [6], 23.9% (inactive) and -9.99% (active). The growth is 28.1% (inactive) and 15% (inactive) in experiment [7]; 18.1% (inactive) and 12% (inactive) in experiment [8]; 24.2% (inactive) and 18.7% (inactive) in experiment [9]; 15.2% (inactive) and 14.3% (inactive) in experiment [10]; 55.6% (inactive) and 40% (inactive) in experiment [11]; 4.46% (active) and 2.94% (active) in experiment [12]. Moreover, the growth was 59.8% (inactive) and 22.5% (inactive) in experiment [13]; 27.3% (inactive) and 41.9% (inactive) in [14]; 51% (inactive) and 55.5% (inactive) in experiment [15]; 45.5% (inactive) and 31.9% (inactive) in experiment [16]; -36.9% (active) and -43.7% (active) in experiment [17]; 21% (inactive) and 4.04% (active) in experiment [18]. Further, the growth in experiment [19] was -16.7% (active) and 21.8% (inactive); in experiment [20], -13.4% (active) and -41% (active).

As for `COc1ccc(CCN(C)CCCC(C#N)(c2ccc(OC)c(OC)c2)C(C)C)cc1OC` (stereo not given), the growth was 86.9% (inactive) and 106% (inactive) and 86.1% (inactive) in [1]; 113% (inactive) and 102% (inactive) and 101% (inactive) in experiment [2]; 96.4% (inactive) and 91.3% (inactive) in experiment [3]; 90.8% (inactive) and 86.4% (inactive) in experiment [4]; 95.5% (inactive) and 111% (inactive) and 102% (inactive) in experiment [5]; 81.2% (inactive) in experiment [6]. In addition, the growth was 98.8% (inactive) and 91.6% (inactive) in experiment [7]; 87.5% (inactive) and 104% (inactive) and 101% (inactive) in experiment [8]; 93.7% (inactive) and 88.8% (inactive) and 107% (inactive) in [9]; 100% (inactive) and 109% (inactive) and 101% (inactive) in experiment [10]; 103% (inactive) and 96.6% (inactive) in experiment [11]; 72.5% (inactive) and 95.2% (inactive) in experiment [12]. Moreover, the growth in experiment [13] was 93.8% (inactive) and 102% (inactive) and 89.6% (inactive); in [14], 85.2% (inactive) and 95.4% (inactive) and 99.3% (inactive); in experiment [15], 103% (inactive) and 96.2% (inactive) and 96.3% (inactive); in [16] it was 97.4% (inactive) and 103% (inactive) and 96.2% (inactive); in experiment [17], 74.7% (inactive) and 67.2% (inactive) and 100% (inactive); in [18], 107% (inactive) and 87.8% (inactive) and 110% (inactive). Besides, the growth is 91.8% (inactive) and 96.1% (inactive) and 89.5% (inactive) in experiment [19]; 102% (inactive) and 86.1% (inactive) and 94.2% (inactive) in experiment [20].
